# Results as given in the supplement of paper PMC8728848.
# The full list was thinned out, with the strongest signals kept by preference.
# B1: EULS2 M1 (Oryza sativa) (protein)
# chain: MVYCRANPNYAMTARNGAVVLAPANPKDEYQHWIKDMRWSTSIKDEEGYPAFALVNKATGQAIKHSLGQSHPVRLVPYNPEVMDESVLWTESRDVGNGFRCIRMVNNIYLNFDAFHGDKYHGGVRDGTDIVLWKLCEGDNQRWKIQPYYILEQKLISEEDLNSAVDHHHHHH
# Assays:
# Assay in all cases: glycan array binding signal (z-score within array); higher = stronger binding
# Conditions in all cases: glycan notation: IUPAC condensed, linker removed
# [1] = biological target: Fuc(a1-2)Gal(b1-3)GalNAc(a1-3)[Fuc(a1-2)]Gal(b1-4)Glc
# Method in brief: (§1)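 The Consortium for Functional Glycomics database supplied 3228 glycan arrays, of which those lacking an available protein sequence were dropped. The binding signal, a within-array Z-score, was averaged across arrays of the same protein sequence and across linkers. Negative scores can be read as non-binding.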
# [2] = biological target: Fuc(a1-2)Gal(b1-3)GlcNAc(b1-3)Gal(b1-4)Glc
# Method in brief: as §1
# [3] = biological target: Fuc(a1-2)Gal(b1-3)GlcNAc(b1-3)[Gal(b1-4)GlcNAc(b1-6)]Gal(b1-4)Glc
# Method in brief: as §1
# [4] = biological target: Fuc(a1-2)Gal(b1-4)GlcNAc(b1-3)[Fuc(a1-2)Gal(b1-4)GlcNAc(b1-6)]GalNAc
# Method in brief: as §1
# [5] = biological target: Fuc(a1-2)Gal(b1-4)[Fuc(a1-3)]GlcNAc
# Method in brief: as §1
# Fuc(a1-2)Gal6S(b1-4)Glc = biological target: Fuc(a1-2)Gal6S(b1-4)Glc
# Method in brief: as §1
# [6] = biological target: Fuc(a1-2)[Gal(a1-3)]Gal(b1-3)GlcNAc
# Method in brief: as §1
# [7] = biological target: Fuc(a1-2)[Gal(a1-3)]Gal(b1-4)GlcNAc
# Method in brief: as §1
# [8] = biological target: Fuc(a1-2)[GalNAc(a1-3)]Gal(b1-3)GlcNAc(b1-2)Man(a1-3)[Fuc(a1-2)[GalNAc(a1-3)]Gal(b1-3)GlcNAc(b1-2)Man(a1-6)]Man(b1-4)GlcNAc(b1-4)GlcNAc
# Method in brief: as §1
# [9] = biological target: Fuc(a1-2)[GalNAc(a1-3)]Gal(b1-4)GlcNAc(b1-2)Man
# Method in brief: as §1
# Gal(a1-3)Gal(b1-3)GlcNAc = biological target: Gal(a1-3)Gal(b1-3)GlcNAc
# Method in brief: as §1
# [10] = biological target: Gal(a1-3)Gal(b1-3)GlcNAc(b1-2)Man
# Method in brief: as §1
# [11] = biological target: Gal(a1-3)Gal(b1-4)GlcNAc(b1-2)Man(a1-3)[Gal(a1-3)Gal(b1-4)GlcNAc(b1-2)Man(a1-6)]Man(b1-4)GlcNAc(b1-4)GlcNAc
# Method in brief: as §1
# [12] = biological target: Gal(b1-3)GlcNAc(b1-3)Gal(b1-3)GlcNAc
# Method in brief: as §1
# [13] = biological target: Gal(b1-3)[Fuc(a1-4)]GlcNAc(b1-2)Man
# Method in brief: as §1
# [14] = biological target: Gal(b1-3)[Fuc(a1-4)]GlcNAc(b1-2)Man(a1-3)[Gal(b1-3)[Fuc(a1-4)]GlcNAc(b1-2)Man(a1-6)]Man(b1-4)GlcNAc(b1-4)[Fuc(a1-6)]GlcNAc
# Method in brief: as §1
# [15] = biological target: Gal(b1-3)[Fuc(a1-4)]GlcNAc(b1-3)Gal(b1-3)[Fuc(a1-4)]GlcNAc
# Method in brief: as §1
# [16] = biological target: Gal(b1-3)[Neu5Ac(a2-6)]GalNAc
# Method in brief: as §1
# [17] = biological target: Gal(b1-4)GlcNAc(b1-2)Man(a1-3)[Gal(b1-4)GlcNAc(b1-2)Man(a1-6)]Man(b1-4)GlcNAc(b1-4)GlcNAc
# Method in brief: as §1
# [18] = biological target: Gal(b1-4)GlcNAc(b1-2)Man(a1-3)[GlcNAc(b1-4)][Gal(b1-4)GlcNAc(b1-2)Man(a1-6)]Man(b1-4)GlcNAc(b1-4)GlcNAc
# Method in brief: as §1
# [19] = biological target: Gal(b1-4)GlcNAc(b1-2)[Gal(b1-4)GlcNAc(b1-4)]Man(a1-3)[Gal(b1-4)GlcNAc(b1-2)[Gal(b1-4)GlcNAc(b1-6)]Man(a1-6)]Man(b1-4)GlcNAc(b1-4)GlcNAc
# Method in brief: as §1
# [20] = biological target: Gal(b1-4)GlcNAc(b1-2)[Gal(b1-4)GlcNAc(b1-4)]Man(a1-3)[GlcNAc(b1-4)][Gal(b1-4)GlcNAc(b1-2)Man(a1-6)]Man(b1-4)GlcNAc(b1-4)GlcNAc
# Method in brief: as §1
# [21] = biological target: Gal(b1-4)GlcNAc(b1-3)Gal(b1-3)GlcNAc
# Method in brief: as §1
# [22] = biological target: Gal(b1-4)GlcNAc(b1-3)Gal(b1-4)GlcNAc(b1-3)Gal(b1-4)GlcNAc(b1-3)Gal(b1-4)GlcNAc(b1-2)[Gal(b1-4)GlcNAc(b1-3)Gal(b1-4)GlcNAc(b1-3)Gal(b1-4)GlcNAc(b1-3)Gal(b1-4)GlcNAc(b1-6)]Man(a1-6)[Gal(b1-4)GlcNAc(b1-3)Gal(b1-4)GlcNAc(b1-3)Gal(b1-4)GlcNAc(b1-3)Gal(b1-4)GlcNAc(b1-2)Man(a1-3)]Man(b1-4)GlcNAc(b1-4)[Fuc(a1-6)]GlcNAc
# Method in brief: as §1
# [23] = biological target: Gal(b1-4)GlcNAc(b1-6)GalNAc
# Method in brief: as §1
# [24] = biological target: Gal(b1-4)GlcNAc(b1-6)[Gal(b1-4)GlcNAc(b1-3)]GalNAc
# Method in brief: as §1
# [25] = biological target: Gal3S(b1-3)[Fuc(a1-4)]GlcNAc
# Method in brief: as §1
# Gal3S(b1-4)Glc6S = biological target: Gal3S(b1-4)Glc6S
# Method in brief: as §1
# Gal6S(b1-3)GlcNAc6S = biological target: Gal6S(b1-3)GlcNAc6S
# Method in brief: as §1
# [26] = biological target: GalNAc(b1-3)Gal(a1-6)Gal(b1-4)Glc
# Method in brief: as §1
# [27] = biological target: GalNAc(b1-4)GlcNAc(b1-3)GalNAc(b1-4)GlcNAc
# Method in brief: as §1
# Glc(b1-4)Glc = biological target: Glc(b1-4)Glc
# Method in brief: as §1
# GlcA(b1-3)GlcNAc = biological target: GlcA(b1-3)GlcNAc
# Method in brief: as §1
# [28] = biological target: GlcNAc(b1-2)[GlcNAc(b1-4)]Man(a1-3)[GlcNAc(b1-4)][GlcNAc(b1-2)[GlcNAc(b1-6)]Man(a1-6)]Man(b1-4)GlcNAc(b1-4)[Fuc(a1-6)]GlcNAc
# Method in brief: as §1
# GlcNAc(b1-3)Fuc = biological target: GlcNAc(b1-3)Fuc
# Method in brief: as §1
# [29] = biological target: GlcNAc(b1-3)Gal(b1-4)GlcNAc
# Method in brief: as §1
# [30] = biological target: GlcNAc(b1-3)[GlcNAc(b1-6)]Gal(b1-4)GlcNAc
# Method in brief: as §1
# [31] = biological target: Man(a1-3)[Man(a1-6)]Man(b1-4)GlcNAc(b1-4)GlcNAc
# Method in brief: as §1
# Man(a1-6)Man = biological target: Man(a1-6)Man
# Method in brief: as §1
# Man(b1-4)GlcNAc = biological target: Man(b1-4)GlcNAc
# Method in brief: as §1
# [32] = biological target: Neu5Ac(a2-3)Gal(b1-3)GlcNAc
# Method in brief: as §1
# [33] = biological target: Neu5Ac(a2-3)Gal(b1-3)[Neu5Ac(a2-6)]GalNAc
# Method in brief: as §1
# Neu5Ac(a2-3)Gal(b1-4)Glc = biological target: Neu5Ac(a2-3)Gal(b1-4)Glc
# Method in brief: as §1
# [34] = biological target: Neu5Ac(a2-3)Gal(b1-4)GlcNAc(b1-2)[Neu5Ac(a2-3)Gal(b1-4)GlcNAc(b1-6)]Man(a1-6)[Neu5Ac(a2-3)Gal(b1-4)GlcNAc(b1-2)Man(a1-3)][GlcNAc(b1-4)]Man(b1-4)GlcNAc(b1-4)GlcNAc
# Method in brief: as §1
# [35] = biological target: Neu5Ac(a2-6)Gal(b1-4)GlcNAc(b1-2)Man(a1-3)[GlcNAc(b1-2)Man(a1-6)]Man(b1-4)GlcNAc(b1-4)GlcNAc
# Method in brief: as §1
# [36] = biological target: Neu5Ac(a2-6)Gal(b1-4)GlcNAc(b1-3)Gal(b1-4)GlcNAc(b1-6)[Gal(b1-3)]GalNAc
# Method in brief: as §1
# [37] = biological target: Neu5Ac(a2-8)Neu5Ac(a2-3)Gal(b1-4)Glc
# Method in brief: as §1
# [38] = biological target: Neu5Gc(a2-6)Gal(b1-4)GlcNAc
# Method in brief: as §1
# [39] = biological target: Neu5Gc(a2-8)Neu5Gc(a2-6)Gal(b1-4)GlcNAc
# Method in brief: as §1
binder,measurement,setting,value
B1,glycan array binding signal (z-score),[1],-0.333
same,glycan array binding signal (z-score),[2],-0.208
same,glycan array binding signal (z-score),[3],-0.34
same,glycan array binding signal (z-score),[4],-0.457
same,glycan array binding signal (z-score),[5],-0.363
same,glycan array binding signal (z-score),Fuc(a1-2)Gal6S(b1-4)Glc,-1.48
same,glycan array binding signal (z-score),[6],0.694
same,glycan array binding signal (z-score),[7],-0.349
same,glycan array binding signal (z-score),[8],3.99
same,glycan array binding signal (z-score),[9],-1
same,glycan array binding signal (z-score),Gal(a1-3)Gal(b1-3)GlcNAc,3.45
same,glycan array binding signal (z-score),[10],-0.609
same,glycan array binding signal (z-score),[11],0.844
same,glycan array binding signal (z-score),[12],-0.334
same,glycan array binding signal (z-score),[13],1.75
same,glycan array binding signal (z-score),[14],1.19
same,glycan array binding signal (z-score),[15],3.42
same,glycan array binding signal (z-score),[16],1.39
same,glycan array binding signal (z-score),[17],-0.312
same,glycan array binding signal (z-score),[18],1.31
same,glycan array binding signal (z-score),[19],-0.584
same,glycan array binding signal (z-score),[20],0.188
same,glycan array binding signal (z-score),[21],-0.203
same,glycan array binding signal (z-score),[22],0.636
same,glycan array binding signal (z-score),[23],0.271
same,glycan array binding signal (z-score),[24],-0.195
same,glycan array binding signal (z-score),[25],-0.905
same,glycan array binding signal (z-score),Gal3S(b1-4)Glc6S,2.56
same,glycan array binding signal (z-score),Gal6S(b1-3)GlcNAc6S,10.9
same,glycan array binding signal (z-score),[26],2.84
same,glycan array binding signal (z-score),[27],-0.842
same,glycan array binding signal (z-score),Glc(b1-4)Glc,2.81
same,glycan array binding signal (z-score),GlcA(b1-3)GlcNAc,0.171
same,glycan array binding signal (z-score),[28],2.74
same,glycan array binding signal (z-score),GlcNAc(b1-3)Fuc,-0.923
same,glycan array binding signal (z-score),[29],0.2
same,glycan array binding signal (z-score),[30],-0.56
same,glycan array binding signal (z-score),[31],3.41
same,glycan array binding signal (z-score),Man(a1-6)Man,3.16
same,glycan array binding signal (z-score),Man(b1-4)GlcNAc,-0.283
same,glycan array binding signal (z-score),[32],-0.972
same,glycan array binding signal (z-score),[33],0.067
same,glycan array binding signal (z-score),Neu5Ac(a2-3)Gal(b1-4)Glc,-0.186
same,glycan array binding signal (z-score),[34],-0.305
same,glycan array binding signal (z-score),[35],-0.661
same,glycan array binding signal (z-score),[36],0.283
same,glycan array binding signal (z-score),[37],-0.26
same,glycan array binding signal (z-score),[38],0.007
same,glycan array binding signal (z-score),[39],-0.158
